# PubChem BioAssay
# Active and inactive are the calls of the source.
# What was measured:
# [1] = binders of probe aFSTL3 on microarray, primary screen, stem cell growth factor project, biochemical, small-molecule microarray, fluorescence 635/667 (AID 1064); details: higher = more signal;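 also: measures binding of the biotinylated anti-FSTL3 antibody to printed compounds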
# [2] = binders from COS7 lysate, DM2A8 probe, primary screen, torsin A project, cell lysate, small-molecule microarray, fluorescence 635/667 (AID 1065); details: higher = more signal, COS7 lysate expressing mutant human TOR1A
# [3] = binders of probe aFGF2 on microarray, primary screen, stem cell growth factor project, biochemical, small-molecule microarray, fluorescence 635/667 (AID 1067); details: higher = more signal;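 also: measures binding of biotinylated aFGF2 protein to printed compounds on slides; z-score merges feature fluorescence and signal-to-noise across triplicate slides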
# [4] = binders of probe aFGF10 on microarray, primary screen, stem cell growth factor project, biochemical, small-molecule microarray, fluorescence 635/667 (AID 1071); details: higher = more signal;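 also: score merges 667 nm spot intensity and signal to noise from triplicate slides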
# [5] = target: Neurogenic locus notch homolog protein 2 (Homo sapiens) (UniProt Q04721); test: Notch2 binders on small-molecule microarrays, primary screen, biochemical, small-molecule microarray, 635 nm fluorescence, stem cell growth factors (AID 1073); details: Notch2 binding, higher = more signal
# Chain of Neurogenic locus notch homolog protein 2 (Homo sapiens) (Q04721 whole entry, looked up, canonical isoform): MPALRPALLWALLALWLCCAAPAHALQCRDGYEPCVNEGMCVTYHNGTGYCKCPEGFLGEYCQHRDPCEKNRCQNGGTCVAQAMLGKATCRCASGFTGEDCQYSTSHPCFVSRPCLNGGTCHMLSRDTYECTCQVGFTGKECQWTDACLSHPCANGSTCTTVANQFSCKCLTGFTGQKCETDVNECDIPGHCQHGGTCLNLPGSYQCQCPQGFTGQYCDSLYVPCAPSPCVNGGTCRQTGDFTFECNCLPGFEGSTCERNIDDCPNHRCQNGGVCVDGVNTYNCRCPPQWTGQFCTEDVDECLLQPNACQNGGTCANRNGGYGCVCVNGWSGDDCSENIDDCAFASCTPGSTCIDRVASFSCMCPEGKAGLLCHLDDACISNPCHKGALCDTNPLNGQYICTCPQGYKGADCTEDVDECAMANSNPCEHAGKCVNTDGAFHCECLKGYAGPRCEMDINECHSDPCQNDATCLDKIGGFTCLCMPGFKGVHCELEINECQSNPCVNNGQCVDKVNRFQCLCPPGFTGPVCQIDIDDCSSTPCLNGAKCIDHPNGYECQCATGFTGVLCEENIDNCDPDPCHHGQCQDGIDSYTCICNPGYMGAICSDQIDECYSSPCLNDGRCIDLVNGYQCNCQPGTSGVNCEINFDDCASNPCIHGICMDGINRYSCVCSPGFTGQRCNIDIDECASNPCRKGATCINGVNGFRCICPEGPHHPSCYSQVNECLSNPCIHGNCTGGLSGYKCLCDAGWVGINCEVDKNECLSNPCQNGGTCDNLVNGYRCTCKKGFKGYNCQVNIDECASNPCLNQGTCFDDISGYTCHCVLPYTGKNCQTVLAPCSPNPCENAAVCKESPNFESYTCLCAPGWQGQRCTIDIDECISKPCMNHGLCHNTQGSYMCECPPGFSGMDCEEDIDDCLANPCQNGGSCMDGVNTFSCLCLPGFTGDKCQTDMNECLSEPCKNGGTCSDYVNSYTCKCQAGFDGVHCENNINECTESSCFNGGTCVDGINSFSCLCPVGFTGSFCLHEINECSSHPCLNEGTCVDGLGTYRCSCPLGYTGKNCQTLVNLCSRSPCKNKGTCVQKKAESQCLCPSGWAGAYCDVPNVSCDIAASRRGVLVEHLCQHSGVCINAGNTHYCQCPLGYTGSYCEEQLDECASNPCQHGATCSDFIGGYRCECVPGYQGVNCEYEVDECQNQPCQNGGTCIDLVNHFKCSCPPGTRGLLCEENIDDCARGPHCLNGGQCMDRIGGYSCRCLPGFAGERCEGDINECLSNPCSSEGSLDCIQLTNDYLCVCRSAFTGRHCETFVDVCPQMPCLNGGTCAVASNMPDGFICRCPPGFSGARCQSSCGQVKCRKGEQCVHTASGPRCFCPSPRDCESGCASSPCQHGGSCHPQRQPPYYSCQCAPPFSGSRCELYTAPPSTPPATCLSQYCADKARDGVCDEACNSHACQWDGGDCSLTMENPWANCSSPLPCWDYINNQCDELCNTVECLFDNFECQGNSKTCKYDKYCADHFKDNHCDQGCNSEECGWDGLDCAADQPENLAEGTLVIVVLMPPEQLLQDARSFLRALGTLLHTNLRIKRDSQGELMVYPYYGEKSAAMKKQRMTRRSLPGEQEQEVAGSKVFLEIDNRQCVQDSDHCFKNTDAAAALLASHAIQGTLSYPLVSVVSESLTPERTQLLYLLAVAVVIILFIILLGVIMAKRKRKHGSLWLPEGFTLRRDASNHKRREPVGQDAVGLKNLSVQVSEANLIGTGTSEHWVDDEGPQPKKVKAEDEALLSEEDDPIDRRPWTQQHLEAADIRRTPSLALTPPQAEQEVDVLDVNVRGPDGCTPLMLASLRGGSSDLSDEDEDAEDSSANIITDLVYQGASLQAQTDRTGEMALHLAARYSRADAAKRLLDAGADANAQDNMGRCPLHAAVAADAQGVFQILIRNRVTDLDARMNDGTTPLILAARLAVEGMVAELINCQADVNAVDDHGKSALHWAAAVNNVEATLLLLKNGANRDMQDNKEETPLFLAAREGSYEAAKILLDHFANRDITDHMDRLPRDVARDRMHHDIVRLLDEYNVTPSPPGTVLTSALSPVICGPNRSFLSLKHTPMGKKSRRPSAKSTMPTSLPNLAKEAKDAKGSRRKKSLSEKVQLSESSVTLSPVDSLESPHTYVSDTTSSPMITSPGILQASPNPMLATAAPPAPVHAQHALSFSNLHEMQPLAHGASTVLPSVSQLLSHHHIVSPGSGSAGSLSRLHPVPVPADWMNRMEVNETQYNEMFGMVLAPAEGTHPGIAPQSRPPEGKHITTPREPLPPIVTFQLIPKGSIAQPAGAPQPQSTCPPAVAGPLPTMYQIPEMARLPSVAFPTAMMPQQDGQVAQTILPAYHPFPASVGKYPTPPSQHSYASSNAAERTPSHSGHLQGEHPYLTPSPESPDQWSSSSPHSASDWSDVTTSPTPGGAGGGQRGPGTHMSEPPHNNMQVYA
# [6] = target: Pro-neuregulin-1, membrane-bound isoform (Homo sapiens) (UniProt Q02297); test: NRG1 binders on small-molecule microarrays, primary screen, psychiatric disease protein project, biochemical, small-molecule microarray, fluorescence 635/667 (AID 1075); details: NRG1 binding, 635 nm fluorescence, higher = more signal;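 also: score combines 667 nm spot fluorescence with signal to noise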
# Chain of Pro-neuregulin-1, membrane-bound isoform (Homo sapiens) (Q02297 whole entry, looked up, the tested form may be a part, canonical isoform): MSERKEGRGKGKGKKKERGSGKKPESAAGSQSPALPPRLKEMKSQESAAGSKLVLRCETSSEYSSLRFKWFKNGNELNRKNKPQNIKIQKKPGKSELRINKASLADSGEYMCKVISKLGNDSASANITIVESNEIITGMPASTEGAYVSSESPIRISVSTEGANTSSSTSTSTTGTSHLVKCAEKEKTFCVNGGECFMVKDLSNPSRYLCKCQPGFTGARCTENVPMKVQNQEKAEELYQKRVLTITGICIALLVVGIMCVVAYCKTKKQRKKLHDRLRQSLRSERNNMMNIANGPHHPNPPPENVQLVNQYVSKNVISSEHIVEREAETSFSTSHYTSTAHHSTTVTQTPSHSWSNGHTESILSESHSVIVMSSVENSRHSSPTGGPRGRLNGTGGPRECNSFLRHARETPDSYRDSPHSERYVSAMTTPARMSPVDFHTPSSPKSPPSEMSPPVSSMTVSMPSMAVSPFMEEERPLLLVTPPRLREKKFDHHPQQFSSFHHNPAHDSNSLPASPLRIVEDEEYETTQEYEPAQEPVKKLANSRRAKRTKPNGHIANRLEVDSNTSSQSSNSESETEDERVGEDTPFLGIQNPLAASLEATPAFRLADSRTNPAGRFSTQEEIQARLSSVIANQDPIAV
# [7] = tested on: Neuregulin-1 EGF-like domain; test: binders of neuregulin-1 EGF-like domain, primary screen, biochemical, small-molecule microarray, 635 nm fluorescence (AID 1081); details: small-molecule microarray binding, higher = more signal;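 also: binding of the protein to compounds printed on small-molecule microarray slides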
# [8] = FRG1 promoter luciferase signal modulators, primary screen, FRG1 inhibition for FSHD, cell-based, C2C12 myotubes, firefly/Renilla luciferase, luminescence (AID 1084); details: higher = more signal, called active from +8 up or from −8 down
# [9] = binders of probe aFST on microarray, primary screen, stem cell growth factor project, biochemical, small-molecule microarray, fluorescence 635/667 (AID 1086); details: higher = more signal;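 also: score merges 667 nm fluorescence with signal-to-noise of each printed compound spot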
# [10] = binders of probe aHhip on microarray, primary screen, stem cell growth factor project, biochemical, small-molecule microarray, fluorescence 635/667 (AID 1087); details: higher = more signal;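 also: score merges spot fluorescence at 667nm with spot signal to noise ratio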
# [11] = tested on: PRMT1 (protein arginine N-methyltransferase 1); test: PRMT1 binders on small-molecule microarrays, primary screen, biochemical, small-molecule microarray, 635 nm fluorescence (AID 1088); details: small-molecule microarray binding, higher = more signal;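 also: binding of Prmt1 protein to compounds spotted on small-molecule microarray slides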
# [12] = yeast growth modulation, basal conditions, primary screen, YJM789 clinical isolate, OD600, 24 h (AID 1089);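 also: growth of clinical yeast isolate S. cerevisiae YJM 789 seeded 1000 cells per well; test concentration not given here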; details: S. cerevisiae YJM789 growth, higher = more signal, called active from +8 up or from −8 down
# [13] = fission yeast growth modulation, primary screen, strain 972, OD600, 24 h, no modulator (AID 1090);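 also: basal condition with compound alone and no growth modifier present; test concentration not given here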; details: S. pombe 972 growth, higher = more signal, called active from +8 up or from −8 down
# [14] = S. cerevisiae growth modulation with rapamycin, primary screen, strain BY4716, OD600, 96 h (AID 1091); details: higher = more signal, called active from +8 up or from −8 down; also: test concentration not given here
# [15] = target: Torsin-1A-interacting protein 2 (Homo sapiens) (UniProt Q8NFQ8); test: LULL1 binders on small-molecule microarray, primary screen, cell lysate, human LULL1 lysate, 635/667 nm fluorescence (AID 1092); details: hLULL1 lysate binding, 635 nm fluorescence, higher = more signal;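 also: probe is lysate of COS7 cells overexpressing human LULL1; score merges per-feature 667 nm fluorescence with signal-to-noise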
# Chain of Torsin-1A-interacting protein 2 (Homo sapiens) (Q8NFQ8 whole entry, looked up): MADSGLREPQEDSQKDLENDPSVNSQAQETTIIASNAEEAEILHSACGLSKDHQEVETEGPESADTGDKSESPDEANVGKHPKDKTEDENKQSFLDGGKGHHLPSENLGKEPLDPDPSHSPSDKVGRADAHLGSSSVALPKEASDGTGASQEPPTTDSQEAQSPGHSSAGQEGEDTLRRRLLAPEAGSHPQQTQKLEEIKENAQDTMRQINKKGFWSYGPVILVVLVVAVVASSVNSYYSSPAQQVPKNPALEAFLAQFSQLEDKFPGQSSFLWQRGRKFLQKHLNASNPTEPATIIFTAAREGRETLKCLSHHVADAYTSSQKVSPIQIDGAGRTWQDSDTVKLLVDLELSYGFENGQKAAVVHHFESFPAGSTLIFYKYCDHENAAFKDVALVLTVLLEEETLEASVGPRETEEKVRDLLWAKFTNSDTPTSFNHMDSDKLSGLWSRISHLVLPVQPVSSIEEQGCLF
# [16] = E. coli growth modulation, two-sided OD650, primary screen, E. coli filamentation project, strain DRC41, 24 h (AID 1093); details: OD650, 24 h, higher = more signal, called active from +8 up or from −8 down;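 also: MC1000 strain lacking acrAB efflux and sulA so SOS filamentation is blocked; test concentration not given here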
# [17] = small-molecule microarray binders of probe aLefty2, primary screen, biochemical, biotinylated probe, 635/667 nm fluorescence (AID 1094); details: higher = more signal;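 also: score merges spot fluorescence near 667 nm with spot signal-to-noise ratio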
# [18] = tested on: Noggin (protein binding on small-molecule microarray); test: Noggin binders on small-molecule microarray, primary screen, biochemical, 635/667 nm fluorescence (AID 1095); details: 635 nm fluorescence, higher = more signal;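 also: score merges 667 nm feature fluorescence with signal to noise over triplicate slides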
# [19] = target: Neurogenic locus notch homolog protein 3 (Homo sapiens) (UniProt Q9UM47); test: NOTCH3 binders on small-molecule microarray, primary screen, biochemical, 635/667 nm fluorescence (AID 1096); details: NOTCH3 binding, 635 nm fluorescence, higher = more signal
# [20] = small-molecule microarray binders of probe aEGFR, primary screen, biochemical, biotinylated probe, 635/667 nm fluorescence (AID 1097); details: higher = more signal;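 also: probe is a biotinylated anti-EGFR antibody binding compounds printed on slides; score combines fluorescence near 667 nm and signal to noise of each spot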
Structure (SMILES),composite z-score [1],composite z-score [2],composite z-score [3],composite z-score [4],composite z-score [5],composite z-score [6],composite z-score [7],z-score [8],composite z-score [9],composite z-score [10],composite z-score [11],z-score [12],z-score [13],z-score [14],composite z-score [15],z-score [16],composite z-score [17],composite z-score [18],composite z-score [19],composite z-score [20]
CON=C(C)CCC(=O)OC[C@H]1O[C@H](C#Cc2ccccc2)C=C[C@@H]1Oc1ccc(C)cc1,-0.453,-0.172,-0.0563,0.33,-0.598,0.108,0.394,-0.127 (inactive),0.423,0.0854,1.06,1.42 (inactive),-14.2 (active),1.52 (inactive),0.756,0.149 (inactive),-0.143,0.351,0.326,-0.0363
COC(=O)[C@@H]1CC[C@H](C)[C@@H](c2ccc(Br)cc2)N1C[C@@H](O)CN=[N+]=[N-],-0.463,0.054,-0.116,0.186,0.462,0.117,-0.0109,0.687 (inactive),-0.139,0.0881,0.382,-1.44 (inactive),-10.1 (active),-0.243 (inactive),0.147,0.323 (inactive),-0.0412,0.162,0.0511,-0.0902
CO[C@@H](C1CCCCC1)[C@@H](C)[C@H](OCc1cccc(Br)c1)[C@@H](C)CO,-0.284,-0.0003,-0.0909,0.179,-0.0552,-0.194,-0.511,2.57 (inactive),0.306,-0.0173,0.0812,-0.407 (inactive),-16.4 (active),-1.11 (inactive),0.366,0.114 (inactive),-0.181,0.307,0.322,-0.0549
COc1ccc(O[C@H]2C=C[C@@H](C#Cc3ccccc3)O[C@@H]2CO)cc1,-0.213,0.0018,-0.0206,0.457,0.339,0.658,0.644,-1.37 (inactive),0.137,-0.236,0.718,-0.315 (inactive),-20.4 (active),-0.731 (inactive),1.88,1.3 (inactive),-0.248,1.15,0.402,-0.125
C[C@@H]1CC[C@H]2C(=O)OC(Cc3ccccc3)CN2[C@H]1c1ccc(Br)cc1 (stereo not given in full),-0.438,-0.441,-0.156,0.578,-0.125,0.485,1.01,-0.156 (inactive),-0.103,0.0373,1.28,0.127 (inactive),-6.77 (inactive),-0.624 (inactive),1.18,0.823 (inactive),-0.0923,0.151,0.0343,-0.133
CCOC(=O)[C@H](CC(C)C)NC(=O)CCC1CC(OC(=O)NCCc2ccc(F)cc2)CC2(CCCC(COC(=O)NCc3cccc(C(F)(F)F)c3)O2)O1 (stereo not given in full),-0.17,0.13,-0.0924,0.983,1.14,0.806,1.16,-0.0179 (inactive),-0.0518,-0.0102,1.49,0.643 (inactive),0.58 (inactive),0.603 (inactive),1.6,1.05 (inactive),-0.103,0.584,0.722,0.0199
C[C@@H](c1ccccc1)N1C(=O)[C@H]2[C@H]3[C@H](O)[C@H](O)CC(=NOC[C@@H](O)COCc4ccco4)[C@H]3CC[C@H]2C1=O,-0.605,2.38,-0.212,-0.363,-0.206,-0.438,0.919,0.652 (inactive),0.039,-0.0994,0.559,0.342 (inactive),0.453 (inactive),-0.0348 (inactive),-1.07,-0.378 (inactive),-0.0772,0.412,-0.233,-0.164
COC(=O)[C@H](C)NC(=O)CCC1CC(OC(=O)NCCc2ccc(F)cc2)CC2(CCCC(COC(=O)NCCc3ccccc3OC)O2)O1 (stereo not given in full),-0.93,-0.328,-0.172,0.706,1.16,0.608,0.729,-0.0438 (inactive),-0.0835,-0.361,1.11,0.522 (inactive),0.89 (inactive),0.896 (inactive),1.16,-0.0328 (inactive),-0.0916,0.452,1.09,0.104
CCOC(=O)CCN1C(=O)[C@H]2[C@H]3[C@H](O)[C@H](O)CC(=NO[C@@H]4O[C@H](CO)[C@@H](O)[C@H](O)[C@H]4O)[C@@H]3CC[C@H]2C1=O,-0.512,1.86,-0.129,1.04,1.31,0.254,1.14,-0.389 (inactive),0.675,-0.0296,1.52,-0.476 (inactive),-0.664 (inactive),-0.933 (inactive),0.7,0.283 (inactive),-0.0598,0.381,1.09,0.176
CC(C)[C@H](NC(=O)OC(C)(C)C)[C@@H](O)CC(=O)C(C)(C)C,-0.507,0.205,0.0103,0.209,0.541,-0.144,-0.295,0.46 (inactive),0.0986,0.107,-0.377,0.24 (inactive),0.0646 (inactive),0.552 (inactive),0.0487,0.782 (inactive),-0.215,0.838,-0.0208,0.0514
COC(=O)CC=C[C@@H](C)[C@@H](C=NOC(C)CN1CCCCc2nc(C)c(C)cc21)OC (stereo not given in full),-0.0416,2.43,-0.175,-0.425,-0.229,0.33,0.987,0.739 (inactive),0.286,-0.206,1.24,-0.793 (inactive),-0.472 (inactive),-0.906 (inactive),1.24,-0.123 (inactive),-0.0063,0.946,0.234,0.0282
COc1ccc(COC(=O)NN=C2C[C@@H](O)[C@@H](O)[C@@H]3[C@@H]4C(=O)N(C5CCCCC5)C(=O)[C@@H]4CC[C@@H]23)cc1,0.848,-0.132,-0.0883,-0.176,-0.515,-0.112,-0.313,0.468 (inactive),1.34,-0.48,0.35,-0.703 (inactive),-1.86 (inactive),-0.617 (inactive),0.611,-1.03 (inactive),0.687,0.159,-0.218,-0.127
O=C1[C@H]2[C@H]3[C@H](O)[C@H](O)CC(=NO[C@@H]4O[C@H](CO)[C@@H](O)[C@H](O)[C@H]4O)[C@@H]3CC[C@H]2C(=O)N1C1CCCCC1,-0.599,-0.0085,-0.0924,0.233,0.598,0.132,0.0698,-0.637 (inactive),0.296,-0.0645,0.112,0.0081 (inactive),-0.159 (inactive),-0.291 (inactive),0.301,-0.166 (inactive),-0.174,0.662,0.749,-0.111
O=C1C=C[C@@H](O)[C@@H]2[C@@H]3C(=O)N(C4CCCCC4)C(=O)[C@@H]3CC[C@@H]12,0.585,0.0002,-0.189,0.442,0.545,0.305,0.968,-0.325 (inactive),0.265,0.0373,0.299,0.126 (inactive),-1.32 (inactive),-1.27 (inactive),0.548,-0.115 (inactive),-0.0678,0.277,0.818,0.0587
CCCNC(=O)OC[C@H]1O[C@H](CCON=C[C@@H](C)[C@H](OCc2ccccc2)C(C)C)C=C[C@@H]1Oc1ccc(OC)cc1,-0.273,0.729,-0.161,0.416,-0.566,-0.645,-0.814,-0.748 (inactive),-0.307,-0.0346,-0.295,-2.24 (inactive),-1.52 (inactive),-0.25 (inactive),-0.605,-1.13 (inactive),-0.0753,-0.0593,-0.942,-0.141
O=C1C=C[C@@H](O)[C@@H]2[C@@H]3C(=O)N(c4cccc(Oc5ccccc5)c4)C(=O)[C@@H]3CC[C@@H]12,-0.575,-0.285,-0.0527,-0.102,0.493,-0.04,0.588,0.485 (inactive),0.241,-0.274,0.491,0.162 (inactive),-0.753 (inactive),-0.0875 (inactive),0.36,0.533 (inactive),-0.204,0.403,0.477,0.0443
C[C@H]1C=CCC(=O)OC[C@H](C)C(=O)N2CCC[C@H]2C(=O)OC1,-0.815,2.27,-0.291,-0.517,-0.594,-1.01,1.32,0.263 (inactive),0.227,0.107,1.54,0.94 (inactive),0.499 (inactive),-0.0933 (inactive),-1.44,0.0085 (inactive),-0.228,2.09,0.373,0.177
O=C(NCCC[N+]1=CC=NC1c1ccccc1)N1CCCc2nc(-c3ccc(Br)cc3)ccc21 (stereo not given),-0.265,-0.14,-0.107,0.345,0.576,1.21,0.97,0.88 (inactive),0.944,0.0373,-0.476,-0.435 (inactive),-1.69 (inactive),0.763 (inactive),0.0594,2.39 (inactive),-0.0616,0.232,-0.378,-0.0183
COC(=O)[C@H](C)NC(=O)CCC1CC(OC(=O)NCCc2ccc(F)cc2)CC2(CCCC(COC(=O)NCc3ccccc3)O2)O1 (stereo not given in full),-0.749,-0.126,0.0002,0.677,1.06,0.648,0.964,1.61 (inactive),0.65,-0.305,1.53,0.59 (inactive),1.04 (inactive),0.932 (inactive),1.92,-0.755 (inactive),-0.0898,0.55,1.1,-0.0314
